Results as given in PubChem BioAssay (NCI).
Compounds without any hit were thinned out: in the full panel of roughly 83,000, 20% have a hit.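 Growth was measured after 48 h exposure to one concentration of compound in 96-well plates. Values under 10 count as active.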 Unmarked numbers belong to inactive results. Activity calls are given as the source filed them.

Columns and labels:
Experiment in all cases: NCI-60 one-dose screen, 48 h (100 = growth as untreated, 0 = no growth, -100 = all killed)
Details in all cases: 10 µM unless noted
T-47D breast = test system: T-47D breast
BT-549 breast = test system: BT-549 breast
MDA-MB-435 melanoma = test system: MDA-MB-435 melanoma
SW-620 colon = test system: SW-620 colon
MCF7 breast = test system: MCF7 breast
HCT-116 colon = test system: HCT-116 colon
HCC-2998 colon = test system: HCC-2998 colon
KM12 colon = test system: KM12 colon

| SMILES | growth (T-47D breast) | growth (BT-549 breast) | growth (MDA-MB-435 melanoma) | growth (SW-620 colon) | growth (MCF7 breast) | growth (HCT-116 colon) | growth (HCC-2998 colon) | growth (KM12 colon) |
| --- | --- | --- | --- | --- | --- | --- | --- | --- |
| COc1ncc(-c2ccc3ncnc(Nc4cccc(Cl)c4)c3c2)cc1NS(C)(=O)=O | -6.68% (active) | 25.3% | 41.9% | 50.2% | 7.7% (active) | 47% | 56.8% | 55.3% |
| CN1CCN(Cc2ccc(NC(=O)c3cncc(C#Cc4cncc5nccnc45)c3)cc2C(F)(F)F)CC1 | 46.5% | 82.8% | 21.9% | 26.4% | 33.8% | 20.2% | 33.6% | 13.9% |
| COc1ccc(OCC(=O)Nc2ccc(-c3nc4ccccc4s3)cc2C)cc1 | 30.4% | 91.9% | 101% | 97% | 29.9% | 74% | 90.4% | 107% |
| c1ccc2c(Nc3cccc4ccccc34)cccc2c1 | 65.2% | 62.8% | -27.7% (active) | 19% | 43.9% | 30.3% | 78.4% | 33.6% |
| COc1cc(-c2nc3ccccc3s2)ccc1NC(=O)COc1ccc(Cl)cc1 | 23% | 87.6% | 72% | 87.6% | 40.4% | 44.9% | 85.1% | 45.6% |
| COc1cc2c(=O)n(CC3CCCCC3)c3c4cc[nH]c4ncc3c2cc1OC | 44.9% | 25.9% | 55.3% | 30.3% | 19.8% | 28.9% | 62.3% | 19% |
| c1ccc2sc(SCCCn3ccnc3)nc2c1 | 75.5% | 96.8% | 97.6% | 97.4% | 88.1% | 92.5% | 94.1% | 97.8% |
| CC/C=C\C[C@H](O)C/C=C1/C(=O)C=C[C@@H]1C/C=C\CCCC(=O)OC(C)C | 6.79% (active) | -18.3% (active) | 2.16% (active) | 0.553% (active) | 3.64% (active) | -70.1% (active) | -88% (active) | -62.2% (active) |
| C=C1CC[C@@H]2[C@](C)(COC(C)=O)[C@H](OC(C)=O)CC[C@@]2(C)[C@@H]1CC(NCc1ccc(F)cc1)C1=CCOC1=O (some centres undefined) | 26.6% | 28.7% | 32.7% | 32% | 16.6% | 33.7% | 89.3% | 46.5% |
| C=C1CC[C@@H]2[C@](C)(COC(C)=O)[C@H](OC(C)=O)CC[C@@]2(C)[C@@H]1CC(Nc1ccc(S(=O)(=O)Nc2ccc(Cl)nn2)cc1)C1=CCOC1=O (some centres undefined) | 34.1% | -9.45% (active) | 8.13% (active) | -37.7% (active) | 16.8% | -34.1% (active) | 88.5% | 27% |
| O=C1CCc2c(sc3[nH]c(=S)n(Cc4ccccc4)c(=O)c23)C1 | 6.69% (active) | 10.6% | 15% | 15.4% | 15.8% | 6.51% (active) | 23.9% | 5.93% (active) |
| C=C(C[n+]1ccccc1)[C@@H]1CC[C@]2(C(=O)OC)CC[C@]3(C)[C@H](CC[C@@H]4[C@@]5(C)CC[C@H](O)C(C)(C)[C@@H]5CC[C@]43C)[C@@H]12 | 82.5% | 99% | 91.8% | 91.6% | 97.7% | 97% | 104% | 103% |
| CCOC(=O)c1c2c(n3ccc(NC(=O)CCN4CCCCC4)cc13)C(=O)c1ncccc1C2=O | 44.6% | 58.5% | -61.8% (active) | -20.2% (active) | -61.1% (active) | -61.1% (active) | -66% (active) | -75.6% (active) |
| CCc1ccccc1NC(=O)c1sc2nc3c(cc2c1N)C(=O)CCC3 | 23.2% | 48% | -56.6% (active) | 25.7% | 8.92% (active) | 26.1% | 24% | 25.4% |
| COc1cnc2c(c1)C(=O)c1c-2n(CCCBr)c(=O)c2cc([N+](=O)[O-])ccc12 | 2.87% (active) | 25.5% | 11.4% | 12.1% | 1.77% (active) | -24.8% (active) | 13.7% | 1.44% (active) |
| COc1ccc(/C=N\NC(=O)CN2CCN(c3cc4c(cc3F)c(=O)c(C(=O)N/N=C/c3ccc(OC)cc3)cn4C3CC3)CC2)cc1 | 82.5% | 88.5% | 90.3% | 101% | 73.2% | 88.8% | 102% | 89.8% |
| CCCCNC(=O)NS(=O)(=O)c1ccc(N2N=C(c3cc(C)ccc3C)CC2c2cc(OC)c(OC)c(OC)c2)cc1 (centres undefined) | 38.4% | 20.6% | -46.2% (active) | 66.6% | 24.4% | 32.3% | -1.57% (active) | 46.1% |
| COc1ccc(S(=O)(=O)NCCCNc2cc(-c3c(-c4cccc(OC)c4)nc4sccn34)ccn2)cc1 | 2.13% (active) | 45.1% | 44.4% | 63.7% | 34.5% | 47.3% | 70.7% | 39.6% |
| Nc1cc(-c2nc3sccn3c2-c2ccnc(NCCCNS(=O)(=O)c3ccc(F)cc3)n2)ccc1F | 15.4% | 52.2% | 22.9% | 54.7% | 37.4% | 36.8% | 90.3% | 59.7% |
| O=c1cc(-c2ccccc2)[nH]c2ccccc12 | 47.9% | -12.2% (active) | -16.8% (active) | 29.8% | 15.6% | 25.1% | 18.5% | 12.7% |
| Cc1ccc2c(c1)C(=O)c1c-2c(OCCCN(C)C)nc2ccccc12 | 63.4% | 71.5% | -32.1% (active) | -57.3% (active) | -75.8% (active) | 21% | -15.2% (active) | -46.4% (active) |
| O=C(CN1CCN(c2cc3c(cc2F)c(=O)c(C(=O)O)cn3C2CC2)CC1)Nc1nc(-c2ccc(Cl)cc2)cs1 | 40.2% | 26.3% | 25.2% | 26.2% | 23.5% | 13.7% | 29.8% | 21.8% |
| Cc1ccccc1CCO | 96.9% | 95.1% | 108% | 94.7% | 91.1% | 93.6% | 92.6% | 109% |
| CCOC(=O)Cc1cnn(C)c1NC(=O)c1ccc(Cl)cc1NC(C)=O | 103% | 93.2% | 99.4% | 105% | 106% | 101% | 107% | 102% |
| COc1ccc(C/C(C)=C(\c2ccc(Cl)cc2)c2ccc(OCCN3CCCCCC3)cc2)cc1 | 56.8% | 94.9% | 88.7% | 58.4% | 62.7% | 56.5% | 83.1% | 73.9% |
| Nc1c(C(=O)Nc2cccc3c2OCCO3)sc2nc3c(cc12)CN(Cc1ccccc1)CC3 | 68.2% | 69.7% | 6.47% (active) | 47.6% | 28.3% | 45.4% | 101% | 59.4% |
| Cc1cc(Nc2nc(N3CCOCC3)nc3ccccc23)n[nH]1 | 72.5% | 61.5% | 57.4% | 79.3% | 47.8% | 40.1% | 83.4% | 10.3% |
| COc1ccc2nc3cc(Cl)ccc3c(N3CCN(c4ccnc(N5CCN(C)CC5)n4)CC3)c2c1 | -26.1% (active) | 55.5% | 66.5% | -55.1% (active) | -55.8% (active) | -62.4% (active) | 8.43% (active) | 36% |
